From PubChem BioAssay (EPA / NIEHS)
Active and inactive are the calls of the source. The calls were made as follows: active = hit-call score of the fitted dose curve at least 0.9, where 1 is the maximum; inactive = score below 0.9.

How the values were obtained:
[1] = ATG_CRE_CIS: Attagene CIS-FACTORIAL HepG2 Assay for human cAMP Responsive Element (CRE) binding protein 3 (AID 2282926); conditions: HepG2 CRE cis-reporter, Attagene multiplexed mRNA; actives raise or lower the signal
In short: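 Induced reporter mRNA from a CRE cis element, measured in HepG2 among many multiplexed units at 24 h. Detection used RT-PCR plus capillary electrophoresis of fluorescent fragments; DMSO served as negative control.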

[2] = biological target: CCAAT/enhancer-binding protein beta (Homo sapiens) (UniProt P17676); assay: ATG_C_EBP_CIS: Attagene CIS-FACTORIAL HepG2 Assay for human CCAAT/Enhancer Binding Protein (C/EBP) beta (AID 2282927); conditions: HepG2 Attagene cis-factorial transcription factor reporter; actives raise or lower the signal
In short: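 Endogenous C/EBPb-driven reporter transcripts measured in transfected human HepG2 cells at 24 h via RT-PCR and capillary electrophoresis of labelled fragments. Activity fitted in both directions relative to DMSO baseline.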

[3] = ATG_CMV_CIS: Attagene CIS-FACTORIAL HepG2 Assay for human CMV (Internal Marker) (AID 2282928); conditions: HepG2 CMV promoter reporter, transcription factor profiling; actives raise or lower the signal;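 also: endpoint acts as a background internal control marker rather than a target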
In short: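 Readout: fluorescent reporter cDNA fragments separated by capillary electrophoresis after RT-PCR and HpaI cut. Cells: HepG2 carrying transfected cis-promoter reporter constructs, dosed 24 h. Endpoint serves as background internal-marker control, fit bidirectionally versus DMSO.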

[4] = ATG_DR4_LXR_CIS: Attagene CIS-FACTORIAL HepG2 Assay for human Liver X Receptor (LXR), DR4 submotif (AID 2282929); conditions: HepG2 Attagene DR4 cis-reporter, mRNA transcription; actives raise or lower the signal
In short: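 DR4 cis-reporter in HepG2, 24 h exposure. Detection: RT-PCR, 6-FAM labelling, CE fragment analysis. Endpoint fitted bidirectionally, DMSO = baseline.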

[5] = biological target: Aryl hydrocarbon receptor (Homo sapiens) (UniProt P35869); assay: ATG_Ahr_CIS: Attagene CIS-FACTORIAL HepG2 Assay for human Aryl Hydrocarbon Receptor (Ahr) (AID 2282930); conditions: HepG2 AhR cis-factorial reporter transcription; actives raise or lower the signal
In short: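 Reporter mRNA levels, quantified by RT-PCR and fluorescent capillary electrophoresis, reflect endogenous AhR transcriptional activity in HepG2 cells carrying transfected cis-promoter reporter constructs. Readout at 24 h post-dose; gain or loss fitted against DMSO baseline.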

[6] = ATG_AP_1_CIS: Attagene CIS-FACTORIAL HepG2 Assay for human Activator Protein 1 (AP-1) (AID 2282931); conditions: HepG2 Attagene cis-factorial AP-1 reporter mRNA; actives raise or lower the signal
In short: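 Cis-regulated reporter units transiently expressed in HepG2 report endogenous transcription-factor activity. Signal: reporter mRNA at 24 h, via RT-PCR and fluorescent capillary electrophoresis. Endpoint derived by bidirectional fitting, DMSO as negative control.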

[7] = ATG_AP_2_CIS: Attagene CIS-FACTORIAL HepG2 Assay for human Activator Protein 2 (AP-2) (AID 2282932); conditions: HepG2 AP-2 cis-reporter, Attagene transcription factor profiling; actives raise or lower the signal
In short: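 Endogenous transcription factor activity is reported through transfected multiplex reporter constructs in HepG2, after 24 h of compound exposure. Transcripts were quantified by RT-PCR and capillary electrophoresis of fluorescent fragments. Bidirectional fit against DMSO.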

[8] = ATG_BRE_CIS: Attagene CIS-FACTORIAL HepG2 Assay for human Bone Morphogenetic Protein (BMP) Response Element (BRE) (AID 2282933); conditions: HepG2 BMP response element reporter, Attagene transcription factor profiling; actives raise or lower the signal
In short: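 Read-out: reporter mRNA induction quantified by RT-PCR and capillary electrophoresis after 24 h chemical exposure of transfected HepG2 cells. Endogenous factor activity on the BMP response element; gain or loss fitted against DMSO baseline.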

[9] = biological target: Retinoic acid receptor alpha (Homo sapiens) (UniProt P10276); assay: ATG_DR5_RAR_CIS: Attagene CIS-FACTORIAL HepG2 Assay for human Retinoic Acid Receptor Alpha (RARE), DR5 submotif (AID 2282934); conditions: HepG2 Attagene cis-factorial RARE DR5 reporter, mRNA; actives raise or lower the signal;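 as to AC50: reporter responds to endogenous RAR alpha beta and gamma in HepG2 not RARA alone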
In short: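 Reporter transcripts from a DR5-regulated unit, measured via RT-PCR plus capillary electrophoresis, reflect endogenous RAR activity in transiently transfected human HepG2 liver cells. Exposure lasted 24 h; gain or loss of signal scored against DMSO.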

[10] = ATG_E_Box_CIS: Attagene CIS-FACTORIAL HepG2 Assay for human Enhancer Box (E-box) (AID 2282936); conditions: HepG2 E-box cis-reporter transcription, actives raise or lower the signal
In short: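 E-box-driven reporter transcripts measured in transiently transfected HepG2 after 24 h exposure: RNA reverse-transcribed, PCR-amplified, fluorescently labelled, digested and resolved by capillary electrophoresis. Gain or loss relative to DMSO.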

[11] = ATG_M_61_CIS: Attagene CIS-FACTORIAL HepG2 Assay for M61 Transcription Factor (Internal Marker) (AID 2282937); conditions: HepG2 Attagene CIS-FACTORIAL M61 internal marker reporter; actives raise or lower the signal
In short: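 Background-control endpoint: HepG2 cells with cis-regulated reporter constructs, 24 h exposure, reporter mRNA detected via fluorescent primer extension and capillary electrophoresis; values from bidirectional fitting with DMSO baseline.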

[12] = ATG_EGR_CIS: Attagene CIS-FACTORIAL HepG2 Assay for human Early Growth Response 1 (EGR1) (AID 2282938); conditions: HepG2 Attagene CIS-FACTORIAL EGR reporter mRNA; actives raise or lower the signal
In short: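 Endpoint derived by bidirectional fitting versus DMSO vehicle. Method: cis-promoter reporter units transfected into HepG2, 24 h dosing, RNA isolation, RT-PCR with 6-FAM primer extension and HpaI digestion, then capillary electrophoresis fluorescence detection.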

[13] = ATG_M_19_CIS: Attagene CIS-FACTORIAL HepG2 Assay for M19 Transcription Factor (Internal Marker) (AID 2282939); conditions: HepG2 Attagene CIS-FACTORIAL M19 internal marker reporter; actives raise or lower the signal
In short: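 Readout: fluorescent reporter-transcript fragments by capillary electrophoresis after RT-PCR. Human HepG2 liver cells carried transfected MRTU constructs reporting endogenous transcription-factor activity; exposure 24 h. Gain or loss of signal fitted relative to DMSO.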

[14] = ATG_Ets_CIS: Attagene CIS-FACTORIAL HepG2 Assay for human Erythroblast Transformation Specific (ETS) (AID 2282941); conditions: HepG2 ETS cis-reporter transcription, actives raise or lower the signal
In short: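 RT-PCR/capillary electrophoresis fluorescence read-out of reporter mRNA; HepG2 transient multi-reporter transfection; 24 h compound exposure; gain or loss of signal fitted bidirectionally relative to DMSO.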

[15] = biological target: Hepatocyte nuclear factor 3-beta (Homo sapiens) (UniProt Q9Y261); assay: ATG_FoxA2_CIS: Attagene CIS-FACTORIAL HepG2 Assay for human Forkhead box A2 (FOXA2) (AID 2282942); conditions: HepG2 cis-reporter transcription factor activity, 24 h; actives raise or lower the signal
In short: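 Measured: reporter mRNA induction or loss in HepG2 transiently carrying multiple cis-regulated reporter units, 24 h after dosing. Quantified by RT-PCR plus capillary electrophoresis, normalised to DMSO.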

[16] = ATG_FoxO_CIS: Attagene CIS-FACTORIAL HepG2 Assay for human Forkhead box O (FoxO) (AID 2282943); conditions: HepG2 Attagene cis-reporter, FoxO element, mRNA; actives raise or lower the signal
In short: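 Endogenous transcription factor activity read from multiplexed cis-promoter reporter transcripts in transiently transfected HepG2, 24 h after dosing. Reporter RNA measured via RT-PCR plus capillary electrophoresis of FAM-labeled products; gain or loss relative to DMSO.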

[17] = ATG_GATA_CIS: Attagene CIS-FACTORIAL HepG2 Assay for human GATA Binding Protein (AID 2282944); conditions: HepG2 GATA cis-element reporter, Attagene multiplex mRNA; actives raise or lower the signal
In short: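 Read-out: fluorescent reporter mRNA fragments resolved by capillary electrophoresis after RT-PCR. Human liver HepG2 cells carried transiently transfected cis-regulated reporter constructs; chemicals incubated 24 h; gain or loss of signal fitted relative to DMSO.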

[18] = ATG_GLI_CIS: Attagene CIS-FACTORIAL HepG2 Assay for human Zinc Finger Protein GLI1 (AID 2282945); conditions: HepG2, Attagene cis-factorial reporter mRNA, GLI element; actives raise or lower the signal
In short: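 Bidirectional curve fits relative to DMSO, using reporter mRNA levels from RT-PCR plus capillary electrophoresis. Cells were HepG2 transiently carrying cis-regulated reporter constructs, harvested 24 h after dosing.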

[19] = biological target: Transcription factor E2F1 (Homo sapiens) (UniProt Q01094); assay: ATG_E2F_CIS: Attagene CIS-FACTORIAL HepG2 Assay for human E2F Transcription Factor 1 (AID 2282935); conditions: HepG2 Attagene cis-reporter, E2F reporter RNA transcripts; actives raise or lower the signal
In short: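 Gain or loss of reporter transcript, fitted against DMSO, reflects E2F1-driven transcription. Transiently transfected HepG2 dosed 24 h before RNA isolation. Quantified by fluorescent RT-PCR products separated by capillary electrophoresis.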

Measured: AC50

Sequence of Hepatocyte nuclear factor 3-beta (Homo sapiens) (Q9Y261 whole entry, looked up): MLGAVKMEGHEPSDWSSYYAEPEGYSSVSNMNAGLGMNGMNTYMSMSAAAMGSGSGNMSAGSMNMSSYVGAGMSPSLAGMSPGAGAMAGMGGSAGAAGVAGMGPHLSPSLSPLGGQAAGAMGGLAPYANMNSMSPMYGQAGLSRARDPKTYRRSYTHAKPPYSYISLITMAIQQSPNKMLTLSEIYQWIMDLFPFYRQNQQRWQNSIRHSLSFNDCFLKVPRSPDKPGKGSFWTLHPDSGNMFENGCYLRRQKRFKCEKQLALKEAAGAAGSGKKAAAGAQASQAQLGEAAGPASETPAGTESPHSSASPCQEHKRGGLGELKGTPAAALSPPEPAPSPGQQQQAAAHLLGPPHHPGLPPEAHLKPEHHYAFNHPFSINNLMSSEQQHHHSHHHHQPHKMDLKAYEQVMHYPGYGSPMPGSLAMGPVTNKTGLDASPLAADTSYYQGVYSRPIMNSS
Sequence of CCAAT/enhancer-binding protein beta (Homo sapiens) (P17676 whole entry, looked up, the tested form may be a part): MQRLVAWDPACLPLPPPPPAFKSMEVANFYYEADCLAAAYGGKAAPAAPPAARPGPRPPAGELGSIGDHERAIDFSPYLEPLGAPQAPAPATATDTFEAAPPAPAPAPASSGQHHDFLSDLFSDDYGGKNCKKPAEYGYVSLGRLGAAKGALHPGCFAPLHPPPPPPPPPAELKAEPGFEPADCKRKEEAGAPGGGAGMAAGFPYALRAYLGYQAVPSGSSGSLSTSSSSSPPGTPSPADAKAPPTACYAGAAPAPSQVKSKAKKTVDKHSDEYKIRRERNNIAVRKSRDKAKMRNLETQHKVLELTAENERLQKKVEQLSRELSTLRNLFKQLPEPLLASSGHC
Sequence of Aryl hydrocarbon receptor (Homo sapiens) (P35869 whole entry, looked up): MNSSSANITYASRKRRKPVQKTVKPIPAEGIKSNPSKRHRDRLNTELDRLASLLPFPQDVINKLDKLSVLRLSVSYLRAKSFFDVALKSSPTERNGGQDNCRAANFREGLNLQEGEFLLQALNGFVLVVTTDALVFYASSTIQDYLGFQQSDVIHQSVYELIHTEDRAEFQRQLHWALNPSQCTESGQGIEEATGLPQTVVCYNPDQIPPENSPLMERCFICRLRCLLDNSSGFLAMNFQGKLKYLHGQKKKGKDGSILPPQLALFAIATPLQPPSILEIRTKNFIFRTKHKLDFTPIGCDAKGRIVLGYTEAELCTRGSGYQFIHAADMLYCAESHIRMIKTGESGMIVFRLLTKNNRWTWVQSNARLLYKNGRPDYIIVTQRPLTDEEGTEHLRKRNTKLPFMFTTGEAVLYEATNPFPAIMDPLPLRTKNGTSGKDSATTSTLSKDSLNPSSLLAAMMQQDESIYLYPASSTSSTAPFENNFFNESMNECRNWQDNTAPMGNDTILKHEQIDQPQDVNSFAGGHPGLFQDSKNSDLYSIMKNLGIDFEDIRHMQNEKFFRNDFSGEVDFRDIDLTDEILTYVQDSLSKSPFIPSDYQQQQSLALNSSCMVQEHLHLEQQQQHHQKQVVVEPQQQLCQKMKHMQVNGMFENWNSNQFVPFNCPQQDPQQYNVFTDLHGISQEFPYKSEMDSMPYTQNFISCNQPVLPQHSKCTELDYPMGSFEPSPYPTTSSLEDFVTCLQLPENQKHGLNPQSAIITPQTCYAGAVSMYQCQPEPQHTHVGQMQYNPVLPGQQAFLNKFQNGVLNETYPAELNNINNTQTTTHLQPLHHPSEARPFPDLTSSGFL
Sequence of Transcription factor E2F1 (Homo sapiens) (Q01094 whole entry, looked up): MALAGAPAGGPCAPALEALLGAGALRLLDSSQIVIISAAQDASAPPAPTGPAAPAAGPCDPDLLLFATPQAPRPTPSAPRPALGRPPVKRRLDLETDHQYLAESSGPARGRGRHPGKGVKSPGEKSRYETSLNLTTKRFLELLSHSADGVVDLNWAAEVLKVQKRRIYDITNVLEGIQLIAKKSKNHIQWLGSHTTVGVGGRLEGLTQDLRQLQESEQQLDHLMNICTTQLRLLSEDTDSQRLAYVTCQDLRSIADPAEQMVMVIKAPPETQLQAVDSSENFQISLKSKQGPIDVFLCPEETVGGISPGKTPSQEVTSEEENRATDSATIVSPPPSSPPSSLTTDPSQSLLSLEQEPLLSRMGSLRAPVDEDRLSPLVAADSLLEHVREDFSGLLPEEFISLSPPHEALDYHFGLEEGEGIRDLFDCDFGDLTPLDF
Sequence of Retinoic acid receptor alpha (Homo sapiens) (P10276 whole entry, looked up): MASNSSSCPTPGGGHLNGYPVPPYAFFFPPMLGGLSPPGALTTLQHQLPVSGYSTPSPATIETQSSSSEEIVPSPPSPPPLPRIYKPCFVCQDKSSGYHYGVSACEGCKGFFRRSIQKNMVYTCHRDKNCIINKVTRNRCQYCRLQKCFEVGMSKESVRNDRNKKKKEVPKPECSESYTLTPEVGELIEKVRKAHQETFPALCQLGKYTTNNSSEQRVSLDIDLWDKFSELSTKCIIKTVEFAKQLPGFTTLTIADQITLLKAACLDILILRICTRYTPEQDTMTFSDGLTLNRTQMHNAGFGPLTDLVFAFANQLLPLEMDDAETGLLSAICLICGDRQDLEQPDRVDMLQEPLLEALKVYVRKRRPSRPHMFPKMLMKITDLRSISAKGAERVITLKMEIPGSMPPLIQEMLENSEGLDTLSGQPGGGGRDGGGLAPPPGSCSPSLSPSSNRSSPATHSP

COC(=O)Nc1ccc(Cl)c(Cl)c1
active: [3] 24 µM | [4] 26.2 µM | [5] 55.7 µM | [6] 172 µM
not listed: [19]
inactive: all other assays above

COc1ccccc1N=Nc1c(S(=O)(=O)O)cc2cc(S(=O)(=O)O)cc(NC(C)=O)c2c1O
active: [5] 16.4 µM
not listed: [18] | [19]
inactive: all other assays above

CCC(Cl)C(Cl)C(Cl)CC(Cl)C(Cl)C(C)Cl (centres undefined)
active: [3] 47.7 µM | [4] 9.99 µM | [6] 55.7 µM | [8] 116 µM
not listed: [10]
inactive: all other assays above

CC1(C)C(=O)N(Cl)C(=O)N1Br
not listed: [18] | [19]
inactive: all other assays above

COC(C)(C)CC(C)=O
not listed: [19]
inactive: all other assays above

ClC(c1ccccc1)(c1ccccc1)c1ccccc1
active: [4] 5.95 µM
not listed: [10] | [15]
inactive: all other assays above

C=Cc1ccncc1
active: [2] 26.2 µM | [3] 100 µM | [9] 27 µM | [12] 37.1 µM | [14] 57.3 µM | [16] 43.4 µM | [17] 22.7 µM
not listed: [10] | [15]
inactive: all other assays above

O=C(c1ccccc1)C(O)c1ccccc1 (centres undefined)
not listed: [10] | [16]
inactive: all other assays above
